Experimental data taken from PubChem BioAssay (NCI).
This is part of a sample that, as a whole, favours compounds with a hit. Of some 79,000 tested, about 15% had one in any assay. Unmarked numbers belong to inactive results. The source made the active and inactive calls. No stated cut-off is given here; in the data, active means growth inhibition above about 70%; inactive means the rest.

Legend:
[1] = NCI Yeast Anticancer Drug Screen. Data for the rad50 strain (AID 155);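 further: 0% = growth of vehicle-only cultures of the same strain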; conditions: S. cerevisiae rad50 strain growth inhibition, hits give high values
How it was run: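 DNA repair mutant yeast, compound exposure, growth read-out; inhibition is taken relative to vehicle.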

[2] = NCI Yeast Anticancer Drug Screen. Data for the mec2-1 strain (AID 157); conditions: S. cerevisiae mec2-1 strain, hits give high values
How it was run: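 Vehicle-treated cultures served as reference for growth inhibition of compound-exposed mec2-1 yeast.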

[3] = NCI Yeast Anticancer Drug Screen. Data for the sgs1 mgt1 strain (AID 161);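 further: 0% = growth of cultures given vehicle only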; conditions: S. cerevisiae sgs1 mgt1 strain, hits give high values
How it was run: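 Mutant yeast exposed to compound; growth scored against vehicle-only wells.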

[4] = NCI Yeast Anticancer Drug Screen. Data for the cln2 rad14 strain (AID 165);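 further: 0% = growth equal to vehicle treated cultures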; conditions: S. cerevisiae cln2 rad14 strain, hits give high values
How it was run: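 Each compound was tested on cln2 rad14 yeast. Inhibition of growth was calculated against vehicle-exposed controls.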

[5] = NCI Yeast Anticancer Drug Screen. Data for the bub3 strain (AID 167); conditions: S. cerevisiae bub3 mutant strain, hits give high values
How it was run: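 In this screen, a yeast mutant lacking normal mitotic checkpoint function is challenged with compound. Relative growth versus vehicle gives the inhibition value.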

[6] = NCI Yeast Anticancer Drug Screen. Data for the mlh1 rad18 strain (AID 175); conditions: S. cerevisiae mlh1 rad18 strain growth inhibition, hits give high values
How it was run: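 Vehicle-treated cultures served as the reference for growth inhibition in a yeast strain carrying DNA damage repair alterations exposed to each compound.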

[7] = at 5.0 µM (retest, dose inferred, filed as 0.5)
[8] = at 50.0 µM (retest, dose inferred, filed as 5.0)

Compound | growth inhibition [1, 7] | growth inhibition [1, 8] | growth inhibition ([1]; at 50.0 µM) | growth inhibition [2, 7] | growth inhibition [2, 8] | growth inhibition ([2]; at 50.0 µM) | growth inhibition [3, 7] | growth inhibition [3, 8] | growth inhibition ([3]; at 50.0 µM) | growth inhibition [4, 7] | growth inhibition [4, 8] | growth inhibition ([4]; at 50.0 µM) | growth inhibition [5, 7] | growth inhibition [5, 8] | growth inhibition ([5]; at 50.0 µM) | growth inhibition [6, 7] | growth inhibition [6, 8] | growth inhibition ([6]; at 50.0 µM)
COC(=O)c1nc(N)nc(C(=O)OC)c1C(=O)c1ccccc1 | 0% | 21% | -32.9% | 22% | -5% | -13.3% | 30% | 20% | -29.4% | -13% | 1% | 42.7% | -3% | 0% | -24.6% | -2% | -5% | 0%
O=C(O)CN1CCNCCN(CC(=O)O)CCNCC1 | 66% | 94% (active) | 50.7% | 59% | 93% (active) | 76.1% (active) | 56% | 94% (active) | 69.8% | 25% | 85% (active) | 54.8% | 60% | 95% (active) | 56.2% | 66% | 94% (active) | 56%
CCCCC(=S)N1CCN(c2ccccc2)CC1 | -3% | -8% | 90.3% (active) | 10% | 12% | 62.2% | 5% | 9% | 92.1% (active) | -1% | -14% | 14.9% | 2% | 20% | 81.7% (active) | -2% | -9% | 87.8% (active)
CCOC(=O)CN1CCC(C(=O)CC2(O)C3(Cl)C4(Cl)C5(Cl)C(Cl)(Cl)C6(Cl)C4(Cl)C2(Cl)C6(Cl)C53Cl)CC1 (configuration not stated) | 30% | 98% (active) | 98.8% (active) | 2% | 99% (active) | 99.2% (active) | 51% | 99% (active) | 50.5% | 58% | 98% (active) | 98.5% (active) | 20% | 98% (active) | 99.1% (active) | 62% | 99% (active) | 98.8% (active)
CCCCCC(C)NCC(O)Cc1ccc(OCCCC)cc1 (configuration not stated) | 22% | 100% (active) | 99.5% (active) | 29% | 99% (active) | 99.3% (active) | 37% | 100% (active) | 99.3% (active) | 34% | 100% (active) | 98.9% (active) | 42% | 100% (active) | 99.5% (active) | 20% | 100% (active) | 99.7% (active)
Cc1cccc2c(Nc3ccc(NS(C)(=O)=O)cc3)c3ccccc3nc12 | 55% | 94% (active) | 96.5% (active) | -1% | 41% | 47.3% | 1% | 17% | 28.6% | -7% | 19% | -12.7% | -2% | 2% | 24.6% | -2% | 31% | 39.3%
CC(C)OP(=O)(OC(C)C)/C(I)=N/Nc1ccc([N+](=O)[O-])cc1 | -7% | -1% | 68.7% | -6% | 8% | 13.9% | 6% | 37% | 38.4% | -14% | 14% | 13.1% | 1% | -1% | 61.7% | 9% | 4% | 70%
O=[N+]([O-])c1cc(Br)cc2c1nc(NCCCO)c1ccccc12 | 42% | 93% (active) | 95.7% (active) | 11% | 92% (active) | 96.4% (active) | 43% | 96% (active) | 98.5% (active) | 33% | 89% (active) | 94.3% (active) | 12% | 96% (active) | 94.6% (active) | 59% | 97% (active) | 98.8% (active)
CCCCCCCN(CCCCCCC)CC(=O)NC(=O)c1ccccc1 | 29% | 99% (active) | 99.4% (active) | 21% | 98% (active) | 97.2% (active) | 23% | 99% (active) | 99.5% (active) | 33% | 99% (active) | 96.8% (active) | 43% | 99% (active) | 99.3% (active) | 26% | 99% (active) | 99.3% (active)
COC(=O)N/N=C(/CC1(O)C(=O)Nc2ccccc21)c1ccc(Cl)cc1Cl (configuration not stated) | 21% | 97% (active) | 97.5% (active) | 10% | 97% (active) | 98.5% (active) | 32% | 97% (active) | 98.2% (active) | 12% | 97% (active) | 92.3% (active) | 8% | 97% (active) | 96.8% (active) | 19% | 94% (active) | 97.8% (active)
CCCCCCCn1ccnc1NCCCCCCCCCCNc1nccn1CCCCCCC | -3% | 98% (active) | 99.3% (active) | -5% | 98% (active) | 99.6% (active) | -6% | 99% (active) | 47.4% | -4% | 98% (active) | 93.9% (active) | 1% | 98% (active) | 94.5% (active) | -1% | 98% (active) | 98.9% (active)
O=C1Nc2ccccc2SC1c1ccccc1 (configuration not stated) | 3% | 97% (active) | 98.2% (active) | 15% | 99% (active) | 99.6% (active) | -2% | 99% (active) | 99.5% (active) | 10% | 99% (active) | 98.8% (active) | 19% | 98% (active) | 99.3% (active) | 10% | 99% (active) | 98.8% (active)
CCOC(=O)c1cn(CC)c2cc(-n3cccc3)ccc2c1=O | -3% | 28% | 31.4% | -1% | 21% | 20.6% | -2% | 39% | 56.4% | -2% | 17% | 22.2% | 0% | 27% | 33.5% | 1% | 50% | 47.2%
NCCSC1(O)C(=O)c2ccccc2C1=O | 35% | 92% (active) | 94.4% (active) | 18% | 72% (active) | 65.7% | -4% | 64% | 56.1% | -3% | 46% | 59.3% | -3% | 43% | 48.5% | 0% | 70% (active) | 75.2% (active)
CSS(=O)(=O)c1ccc(C)cc1 | 22% | 99% (active) | 99.7% (active) | 22% | 100% (active) | 99.7% (active) | 21% | 100% (active) | 99.2% (active) | -27% | 99% (active) | 99.4% (active) | 18% | 100% (active) | 99.5% (active) | -10% | 99% (active) | 99.5% (active)
CN1CCN(C2=C(Cl)C3(OCCS3)C(F)(F)C2(F)F)CC1 (configuration not stated) | -1% | -42% | 34.1% | 26% | 53% | 34.2% | 15% | 58% | 53.7% | 1% | 29% | 49.2% | 5% | 22% | 39.9% | 20% | 68% | 48.1%
CCCC(C1=C(O)CC(C)CC1=O)C1=C(O)CC(C)CC1=O (configuration not stated) | -6% | -2% | -8.7% | -5% | -4% | 0.4% | -4% | 8% | -5.6% | -34% | 23% | -24.4% | -6% | 19% | -7.2% | 4% | 28% | 0.45%
Oc1ccc(Br)cc1C=Nc1c(NC2CCCCC2)oc2ccc(Br)cc12 | -4% | 9% | -9.35% | 3% | -2% | 39.4% | 11% | 22% | 41.8% | -18% | 0% | 37% | -12% | 43% | 53.4% | -4% | 29% | 50.5%
CC(=O)Nc1ccc(-c2nnc(SCC(=O)Nc3ccc([N+](=O)[O-])cc3)o2)cc1 | -1% | 45% | 33.4% | -8% | 65% | 39.3% | 0% | 62% | 46% | 4% | 56% | -37.9% | 11% | 92% (active) | 82% (active) | 5% | 74% (active) | 28.4%
